From PubChem BioAssay
D2 antag: antagonists of human D2 dopamine receptor; HEK293 TREx D2 cells, calcium flux, dopamine EC80; 340,000 tested, 2% active; inhibition, % at 10 µM; P14416; in the data active means inhibition above about 30%; inactive means below that, where a call was filed
Target sequence (P14416 whole entry, looked up): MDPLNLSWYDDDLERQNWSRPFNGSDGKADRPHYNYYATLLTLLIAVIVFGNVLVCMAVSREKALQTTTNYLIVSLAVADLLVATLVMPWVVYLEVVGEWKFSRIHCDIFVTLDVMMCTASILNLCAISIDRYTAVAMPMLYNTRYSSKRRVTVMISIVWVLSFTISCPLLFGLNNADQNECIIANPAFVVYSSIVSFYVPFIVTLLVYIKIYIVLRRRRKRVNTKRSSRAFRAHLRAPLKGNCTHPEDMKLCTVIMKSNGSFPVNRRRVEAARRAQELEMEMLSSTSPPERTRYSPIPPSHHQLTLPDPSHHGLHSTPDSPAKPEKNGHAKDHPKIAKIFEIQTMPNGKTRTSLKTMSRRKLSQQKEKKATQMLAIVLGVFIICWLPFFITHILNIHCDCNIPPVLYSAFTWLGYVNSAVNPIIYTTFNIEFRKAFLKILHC
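Overnight-induced (tetracycline, 30 C) HEK293 T-REx cells carrying force-coupled D2 receive a no-wash calcium dye, then compound, then EC80 dopamine at 180 s; signals are read kinetically throughout.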
D2 ag-1: activates the human D2 dopamine receptor; P14416; HEK293 T-REx D2 cells, calcium flux agonist mode; activation, % at 2 µM; 340,000 tested, 0.53% active; AID 485358;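 active means activation over 3 SD above normal in the single-dose calcium agonist read, cut at about 30% in these data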
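Tetracycline-induced HEK293 Trex cells with D2 receptor force-coupled to calcium signaling, plated overnight at 30 C and loaded with no-wash calcium dye. Calcium flux read kinetically for 180 s after compound addition; responses flag agonists.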
D2 ag-2: human D2 receptor agonism in beta-arrestin assay; 360,000 tested, 0.084% active; activation, % (test concentration not listed); DiscoveRx PathHunter D2 beta-arrestin, luminescence, 90 min; 100% = 57 uM dopamine signal; in the data active means activation above about 40%; inconclusive means between about 15% and that limit
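DiscoveRx PathHunter D2 beta-arrestin cells (2,100/well) attached overnight, then compound-stimulated 90 min at 37 C in HBSS/10 mM HEPES/0.1% Tween-20 buffer; beta-galactosidase complementation read by luminescence after 1 h at ambient temperature. Dopamine 57 uM final (EC100) as control.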
D2 PAM-1: positively modulates the human D2 dopamine receptor allosterically; potentiation, % at 10 µM; 340,000 tested, 0.34% active; P14416; HEK293 T-REx D2, calcium flux, EC20 dopamine potentiation; AID 485347;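 active means potentiation over 3 SD above the plate norm, cut at about 30% in these data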
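Primary screen. Calcium kinetics in induced HEK293 T-REx D2 cells: compound pre-addition 180 s, EC20 dopamine, 180 s more.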
D2 PAM-2: positive allosteric modulators of human D2 dopamine receptor; P14416; DiscoveRx D2 beta-arrestin cells, luminescence, 90 min; 100% = 57 uM dopamine signal; potentiation, % (test concentration not listed); 360,000 tested, 0.23% active; AID 624464; in the data active means potentiation above about 50%; inconclusive means mostly about 30% to 49%
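PathHunter beta-arrestin assay in DiscoveRx D2 cells. Compounds were added with an EC20 of dopamine (50 nM final) for 90 min at 37 deg C. Luminescence was read 1 h after detection reagent, with 57 uM dopamine as the EC100 control.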
Of the large screens only hits and unclear results are named; the others gave an inactive call. Only some compounds are listed: those with a hit (about 2.4% of all), similar ones and a draw of the others.

CC1=C(C(=O)NCc2cccc(Cl)c2)C2(CCCCCC2)OC1=O	none (no result: D2 antag, D2 ag-2, D2 PAM-2)
COc1ccc(OC)c(-c2csc(-c3c(N)c(C(=O)c4ccc(Cl)cc4)n4ccccc34)n2)c1	none (no result: D2 antag, D2 ag-1, D2 ag-2, D2 PAM-2)
COC(=O)c1[nH]c2c(c1C)C(=O)CC(c1ccc(C)cc1)C2 (stereo unspecified)	D2 antag 32
Cc1ccc(OCc2nnc(SCC(=O)Nc3ccccc3C(C)C)o2)cc1	none (no result: D2 antag, D2 ag-2, D2 PAM-2)
CCN(CC)Cc1ccccc1CNC(=O)c1cccc(S(=O)(=O)Nc2ccc3c(c2)OCO3)c1	D2 antag 74.5
CCOc1cc(C#N)c(NC(=O)Cn2nnc(-c3ccc(C)cc3)n2)cc1OCC	none (no result: D2 antag, D2 ag-2, D2 PAM-2)
N#CCO/N=C/C(=O)Nc1ccc(F)cc1F	D2 antag 53.2
CCOc1ccc(NC(=O)C23CC4CC(C2)CC(c2ccccc2)(C4)C3)cc1	D2 antag 31
CCOc1ccc(N(CC(=O)NCCc2ccc(Cl)cc2)S(=O)(=O)c2c(C)[nH]c(=O)[nH]c2=O)cc1	D2 PAM-1 32
CCCOc1ccc(NC(=O)CC2C(=O)N(c3cccc(OC)c3)C(=O)N2CCc2ccncc2)cc1 (stereo unspecified)	none (no result: D2 antag, D2 ag-2, D2 PAM-2)
O=C(O)c1ccccc1-c1ccccc1C(=O)Nc1ccccc1	none
CC(C)=CCN1CCN(Cc2c[nH]c3ccccc23)CC1CCO (stereo unspecified)	D2 antag 47.3
CCCc1[nH]nc2c1C1(CCN(C(=O)OCc3ccccc3)CC1)C(C#N)=C(N)O2	none
Cc1cccc(NC(=O)Cn2nc3c4ccccc4n(Cc4ccccc4)cc-3c2=O)c1	none (no result: D2 antag, D2 ag-2, D2 PAM-2)
Cc1cc(C(=O)NCCCN2CCN(c3cc(Cl)ccc3C)CC2)n(-c2ccccc2)n1	D2 antag 47.2
O=C(O)c1cc(=O)n(Cc2ccccc2)c(=O)[nH]1	none
COc1ccc(-c2nc(CN3CCC(c4ccccc4)CC3)c(C)o2)cc1OC	D2 antag 44
CC(=O)c1ccc(N2CCN(C(=O)c3ccc(-c4ccccc4)cc3)CC2)cc1	none
CCN(CC)CC(O)CN1c2ccccc2Sc2ccccc21 (stereo unspecified)	none
O=C(Nc1ccc(Cl)cc1)c1csc([C@@H]2O[C@H](CO)[C@@H](O)[C@H]2O)n1	none (no result: D2 antag, D2 ag-1, D2 PAM-1)
CCOc1ccc(C(=O)NC2CC3CCCC(C2)N3Cc2ccccc2)cc1 (stereo unspecified)	none (no result: D2 antag, D2 ag-1, D2 PAM-1)
C[C@H](NC(=O)OCc1ccccc1)c1nnc([C@H](C)NC(=O)OCc2ccccc2)o1	D2 antag 38
O=C1CSC(c2cccnc2)N1Cc1cccnc1 (stereo unspecified)	none
OC(COc1ccc(Cl)cc1)CN1CCC(Cc2ccccc2)CC1 (stereo unspecified)	none
CCc1ccc(NC(=O)C(=O)NNC(=O)c2ccc(OC)cc2)cc1	D2 antag 43.0
Cc1coc2c(C)c3oc(=O)c(CCC(=O)NCCCN4CCOCC4)c(C)c3cc12	none
CCc1ccc(NC(=O)CC2C(=O)N(c3cccc(C)c3)C(=O)N2Cc2ccco2)cc1 (stereo unspecified)	none (no result: D2 antag, D2 ag-1, D2 ag-2, D2 PAM-2)
COc1ccc(/C=C2\CCCC(C(=O)C(F)(F)F)=C2O)cc1	none
Cc1ccc(NC(=O)Cn2c(=O)n(CC3CCC(C(=O)NC(C)C)CC3)c(=O)c3sccc32)cc1 (stereo unspecified)	none (no result: D2 antag, D2 ag-2, D2 PAM-2)
COc1ccc(CCNC(=O)[C@H](C)NC(=O)N2CCn3c2nc2ccccc23)cc1OC	D2 antag 37.2
CC(C)(C)N(Cc1ccccc1)C(=O)COC(=O)C1CCN(c2ccc(C(F)(F)F)cn2)CC1	D2 PAM-1 59
COc1cc2c(cc1OC)C1Cc3ccc(OC)c(OC)c3CN1CC2 (stereo unspecified)	D2 antag 79.7
COc1cc(Br)ccc1C1C(C(=O)Nc2ccc(C)cc2C)=C(C)Nc2nnnn21 (stereo unspecified)	none (no result: D2 antag, D2 ag-2, D2 PAM-2)
CC(=O)Nc1sc(N/N=C\c2ccco2)nc1-c1cccs1	D2 ag-2 inconclusive, D2 PAM-2 78
COc1ccc(N2CCC(CNS(=O)(=O)c3cccc(C(F)(F)F)c3)C2)cc1 (stereo unspecified)	D2 antag 38 (no result: D2 PAM-1)
COc1ccc(/C=C/C(=O)Nc2ccccc2)cc1OC	D2 antag 30.2
CCC1(c2ccc(Cl)cc2)NC(=O)N(Cc2ccc(C(=O)OC)cc2)C1=O (stereo unspecified)	D2 PAM-1 35
OC(COc1ccccc1F)CN1CCC(Cc2ccccc2)CC1 (stereo unspecified)	D2 antag 64.8
O=C1/C(=C\c2cccc(O)c2O)SC(=S)N1Cc1ccccc1	none (no result: D2 antag, D2 ag-1)
COc1cc(-c2nc(C(=O)NC3CCN(Cc4ccccc4)CC3)cc3c2[nH]c2ccccc23)cc(OC)c1OC	D2 antag 74.0
CN(Cc1ccccc1)C(=O)Cc1ccccc1	none
COc1ccc(N2CCN(C(c3cccs3)C(C)NC(=O)C(=O)N3CCOCC3)CC2)cc1 (stereo unspecified)	none
CC(=O)CCn1c(=O)n(CCC(C)=O)c(=O)n(CCC(C)=O)c1=O	D2 PAM-1 35.8
COc1cccc(C#Cc2c(C=O)n(C)c3ccccc23)c1	none
COc1cccc(C(NC(C)=O)c2nc(-c3ccccc3C)cs2)c1 (stereo unspecified)	D2 ag-2 78 (no result: D2 antag, D2 ag-1, D2 PAM-1)
O=C(NCCSc1c[nH]c2ccccc12)c1c(F)cccc1F	none
Nc1ccc(C2=Nc3cccc4cccc(c34)N2)cc1	D2 ag-2 inconclusive
COc1ccc([N+](=O)[O-])cc1NC(=O)Cn1ccsc1=N	D2 antag 31
COC(CNS(=O)(=O)c1ccc(Cl)cc1)c1ccccc1 (stereo unspecified)	none
CC1(C)CC(=O)C(C=NCCc2ccc(S(N)(=O)=O)cc2)=C(O)C1	none (no result: D2 antag, D2 ag-1, D2 PAM-1)
O=C1C(Nc2cccc(O)c2)=C(N2CCCCC2)C(=O)c2ccccc21	D2 PAM-2 64.9
O=C(Nc1ncccn1)c1cc([N+](=O)[O-])cc([N+](=O)[O-])c1	D2 PAM-2 54
COc1ccccc1N1CCN(CC(O)COCCOc2ccc(Br)cc2)CC1 (stereo unspecified)	D2 antag 78
CC(C)N(Cc1ccccc1)C(=O)C1CCCN(c2ncnc3c2nc2n3CCCCC2)C1 (stereo unspecified)	D2 antag 38
CCC(C)NCCCCOc1ccc(Cl)cc1C (stereo unspecified)	none (no result: D2 antag, D2 ag-1, D2 PAM-1)
CC(=O)NC(=S)Nc1ccccc1C(=O)Nc1ccccc1	D2 antag 47
CC(C)C[C@H]1C(=O)N2CCC[C@H]2[C@]2(O)O[C@](NC(=O)C3C=C4c5cccc6[nH]c(Br)c(c56)C[C@H]4N(C)C3)(C(C)C)C(=O)N12 (stereo partly specified)	D2 ag-2 52.2, D2 PAM-2 inconclusive (no result: D2 antag, D2 ag-1, D2 PAM-1)
CCC(=O)N/N=C/c1ccc(-c2ccc([N+](=O)[O-])cc2)o1	none
COc1ccc(C)cc1NC(=O)CNC(c1ccccc1)c1ccc(C)cc1 (stereo unspecified)	none
CN1CCC(=C2c3ccccc3CC(=O)c3sccc32)CC1	none
CCCNC(=S)N1CCC(C(=O)c2ccc(F)cc2)CC1	D2 PAM-1 34.7
O=C(O)COc1ccc(NC(=O)c2ccc3c(c2)C(=O)N(CC2CCCO2)C3=O)cc1 (stereo unspecified)	none (no result: D2 antag, D2 ag-1, D2 PAM-1)
c1ccc(CN2C3=NCCCN3c3ccccc32)cc1	none
COc1ccc(C)cc1NC(=O)C(=O)NCCc1csc(-c2ccc(C)cc2)n1	none (no result: D2 antag, D2 ag-2, D2 PAM-2)
O=C(NCCNC(=O)c1ccco1)c1ccco1	none (no result: D2 PAM-1)
CN(C1=NC(=O)C(CC(=O)Nc2ccc(Br)cc2)S1)c1ccc(O)cc1 (stereo unspecified)	D2 antag 40.4
